Hits are enriched below; roughly 1.4% of the tested compounds scored in any of these assays.
TrxR1 inh = inhibitors of rat thioredoxin reductase 1; O89049; recombinant rTrxR1, NADPH fluorescence consumption, selenite substrate; Potency, µM (top dose mostly 114 µM), inactives show top-dose activity change, negative = inhibition, hits mostly inhibitors; 1% of 390,000 active; AID 588453; also: potency is read from the fitted curve at half-maximal effect; % is scaled to controls: 0 for no effect and ±100 for the full control effect; nearly all actives have a fitted effect of over 65% in size
Target sequence (O89049 whole entry, looked up): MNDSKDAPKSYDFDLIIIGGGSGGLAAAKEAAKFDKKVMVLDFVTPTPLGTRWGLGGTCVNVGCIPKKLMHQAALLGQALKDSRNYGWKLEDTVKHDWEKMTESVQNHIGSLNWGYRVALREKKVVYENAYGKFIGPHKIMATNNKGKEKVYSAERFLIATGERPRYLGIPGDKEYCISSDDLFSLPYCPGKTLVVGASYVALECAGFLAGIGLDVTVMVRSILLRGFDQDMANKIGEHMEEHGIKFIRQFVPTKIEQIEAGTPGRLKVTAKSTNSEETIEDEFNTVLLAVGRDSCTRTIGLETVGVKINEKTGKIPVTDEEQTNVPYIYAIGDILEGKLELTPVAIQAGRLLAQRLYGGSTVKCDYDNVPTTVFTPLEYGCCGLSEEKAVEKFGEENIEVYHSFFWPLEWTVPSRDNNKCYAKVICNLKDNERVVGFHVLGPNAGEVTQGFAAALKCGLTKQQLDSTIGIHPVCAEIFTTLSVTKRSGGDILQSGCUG
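Rat TrxR1 (90 nM in the dispensed reagent) was pre-reduced with 400 uM NADPH for 5 min at room temperature, then incubated with compound for 15 min. After 400 uM selenite was added, NADPH fluorescence (Ex 340/Em 450 nm) was followed for 8 min.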
TrxR1 substrate = is turned over as a substrate by rat TrxR1; purified TrxR1 substrate turnover, NADPH consumption readout; Potency, µM (highest dose often 114 µM), for inactives: at the top dose activity change, negative = substrate turnover; 0.01% of 390,000 active; AID 588456; also: potency is read from the fitted curve at half-maximal effect; % is scaled to controls: 0 for no effect and ±100 for the full control effect; nearly all actives have a fitted effect of over 50% in size
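Rat TrxR1, dispensed at 90 nM, was prereduced with 400 uM NADPH (final) for 5 min at ~22 deg C, then incubated with compound 15 min before 400 uM selenite. A first-read NADPH fluorescence drop versus no-compound background flagged substrates.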
A-T KAP1 phos = candidate therapy for ataxia-telangiectasia; AID 485349; 0.19% of 320,000 active; F2112 A-T fibroblasts, KAP-1 phosphorylation AlphaLISA; neocarzinostatin DNA damage 30 min before lysis; Potency, µM (highest dose often 57.5 µM), for inactives: top-dose activation, most hits filed as activators; also: potency is read from the fitted curve at half-maximal effect; % of control where 0% means no effect; nearly all actives have a fitted effect of over 45% in size
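ATM-like activity read as KAP-1 phosphorylation via AlphaLISA donor/acceptor antibody pairs after lysis and 6 hr at 25C. Cells were ATM-null patient fibroblasts (F2112, hTERT), dosed 60 min, then exposed to the DSB inducer NCS for 30 min.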
Pin1 inhibitor = human Pin1 inhibition; Pin1 FP peptide displacement, HiFluor488, 10 min; 0.009% of 390,000 active; Potency, µM (series often up to 115 µM), inactives show at the highest dose activity, negative = inhibition, actives largely listed as inhibitors; Q13526; AID 504891; active = well fitted inhibition curve with a large enough effect in the polarisation, with a control signal flat, not every such curve was filed as active; inconclusive = small, poorly fitted or top-dose-only effect, or effect the other way, or a change in a side signal; inactive = no such curve, though single readings can be large or run the other way; the % refers to the polarisation; also: potency is read from the fitted curve at half-maximal effect; % is scaled to controls: 0 for no effect and ±100 for the full control effect
Target sequence (Q13526 whole entry, looked up): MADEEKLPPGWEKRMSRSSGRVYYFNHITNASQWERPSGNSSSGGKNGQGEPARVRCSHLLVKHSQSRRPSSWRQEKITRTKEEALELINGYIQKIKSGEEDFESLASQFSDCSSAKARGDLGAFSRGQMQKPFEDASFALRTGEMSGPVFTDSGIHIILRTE
Akt phos inh = Akt phosphorylation inhibition; Neuro2A IGF-stimulated pAkt S473 HTRF, 20 min; stronger effect = lower value; activity change, % for hits at 50 µM; 0.32% of 360,000 active; AID 651550; in the data active = activity change below about -80%; inconclusive = mostly about -51% to -80%; also: % is scaled to controls: 0 for no effect and ±100 for the full control effect
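Neuro2A cells in DMEM with 0.5% FBS, overnight at 37 deg C, given compound at single 50 µM final, then IGF (6 nM final) for 20 min at 37 deg C. Lysed; phospho-Akt Ser473 by HTRF after 24 h, 665/615 ratio.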
N370S GC = inhibits or activates N370S mutant glucocerebrosidase; 0.092% of 330,000 active; P04062; Potency, µM (titrated, usually from 59.4 µM), for the others: top-dose activity change, negative = inhibition, actives largely listed as inhibitors; AID 2101; N370S GC spleen homogenate, 4MU-glucoside fluorescence;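 also: potency is read from the fitted curve at half-maximal effect; 0% = full enzyme activity and -100% = no enzyme basal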
The depositor's hits bear a star; i = inactive; ? = inconclusive; / = no result given; [ ] = another dose, or the depositor's remark. Unless noted, calls follow the shape of the dose curve; as a rule, active = well fitted curve in the direction sought with a large enough effect; inconclusive = small, poorly fitted or top-dose-only effect, or another doubt; inactive = no such curve, though single readings can be large; an effect the other way counts as inactive or inconclusive.

SMILES | TrxR1 inh | TrxR1 substrate | A-T KAP1 phos | Pin1 inhibitor | Akt phos inh | N370S GC
COc1ccc(C(C)=O)cc1COc1cccc2c1OC(C)(C)C2 | 31.6µM* | 9.1% | -0.8% | 3.4% | i | -1.5%
Cc1cc2c(s1)c1cnn(Cc3cccc(Cl)c3)c(=O)c1n2C | / | / | / | 1.5% | / | /
CC(=Cc1ccccc1)C=C1SC(=S)N(CCCC(=O)Nc2ccc(C(=O)O)c(O)c2)C1=O | / | / | / | / | i | /
CN1CCc2cccc3c2[C@H]1Cc1ccc(O)c(O)c1-3 | 22.4µM* | 10.3% | -8.0% | ? | i | -9.6%
COc1ccc(Nc2cc(C)c3cc(NC(=O)c4cc(OC)cc(OC)c4)ccc3n2)cc1 | 17.1% | 5.7% | / | 0.9% | / | /
CCOc1ccccc1NC(=O)c1nc(S(=O)(=O)Cc2ccccc2F)ncc1Cl | ? | 9.5% | / | / | / | /
Cc1ccc(C)c2[nH]c(=O)c(C(c3nnnn3C(C)(C)C)N3CC=C(c4ccc(F)cc4)CC3)cc12 (stereo not given) | 70.8µM* | 10.6%[0.457 µM] | 10.5% | ? | i | 0.6%
CCOC(=O)N1CCN(/[N+]([O-])=N/Oc2ccc([N+](=O)[O-])cc2[N+](=O)[O-])CC1 | 6.7µM* | 3.1%[57.1 µM] | / | 1.8% | / | -23.5%
O=C1/C(=C/C=C/c2ccccc2)Oc2c1ccc(O)c2CN1CCN(CCO)CC1 | ? | -0.9% | -17.5% | ? | i | ?
C=Nc1ccc(/C=C/c2ccnc3ccccc23)cc1 | 8.5% | -1.9% | / | / | / | /
O=C(O)c1ccccc1NS(=O)(=O)c1ccc(NNC(=S)Nc2ccc(OC(F)F)cc2)c([N+](=O)[O-])c1 | 50.1µM* | -16.7% | -6.4% | / | i | ?
C=C(C)Cn1c(CCCNC(=O)CC)nc2ccccc21 | 16.8%[57.1 µM] | 1.0%[57.1 µM] | -4.3% | 0.3% | / | 6.0%
CCOc1ccc(N(CC(=O)Nc2cc(OC)cc(OC)c2)S(=O)(=O)c2c(C)[nH]c(=O)[nH]c2=O)cc1 | 16.2% | -1.2% | 3.7% | 0.8% | i | ?
Cn1cnnc1Sc1ccc(/C=C/C(=O)c2ccc(O)cc2)cc1[N+](=O)[O-] | 22.4µM* | -15.3% | 17.2% | ? | i | ?
Cc1ccc(C2=N/C(=C/N3CCOCC3)C(=O)O2)cc1 | -9.7% | -16.9% | -5.2% | -8.7% | i | -0.7%
COc1cc2c(cc1OC)C(/C=C/c1ccc(OC)c(OC)c1OC)=NCC2 | / | / | / | / | / | 2.3%
Cc1ccccc1CN1C(=O)/C(=C\c2ccc(C(=O)NCCN3CCOCC3)cc2)Sc2ccccc21 | 16.8% | -0.8% | 1.6% | 33.0% | i | ?
O=C1Nc2cc(S(=O)(=O)N3CCCC3)ccc2N2CCCC12 (stereo not given) | 50.1µM* | -3.0% | 10.7% | ? | i | -14.8%
CCCCOCCCNC(=O)c1c(-c2ccccc2)noc1C | 2.9% | -0.7% | 2.0% | 2.2% | -121.6%* | -3.7%
CC(=O)Nc1ccc(SCC(=O)N(CCC#N)c2cc(C)cc(C)c2)cc1 | 15.6%[57.1 µM] | 11.2%[57.1 µM] | 0.6% | 2.4% | -109.9%* | 17.1%
C=CCOC(=O)C1=C(C)N=c2s/c(=C3\C(=O)N(CC(=O)O)c4ccccc43)c(=O)n2C1c1ccc(OC)cc1 (stereo not given) | 35.5µM* | -11.0% | -2.5% | / | i | -17.1%
Cc1cc2c(s1)c1cnn(Cc3c(Cl)cccc3Cl)c(=O)c1n2C | / | / | / | -1.8% | / | /
O=[S+]([O-])(/C=C/c1nc(Nc2cc(F)cc(F)c2)c2ncn(CC(F)F)c2n1)c1ccccc1 | / | / | / | 0.3% | / | /
Cc1nnc(SCc2cccc3ccccc23)s1 | -7.0%[57.1 µM] | -4.1%[57.1 µM] | 9.9% | -8.6% | i | -10.5%
O=C(NCCN1CCOCC1)c1ccc(/C=C2\Sc3ccccc3N(Cc3ccccc3F)C2=O)cc1 | 1.9% | -3.3% | 0.5% | 14.9% | i | 1µM*
SMILES | TrxR1 inh | TrxR1 substrate | A-T KAP1 phos | Pin1 inhibitor | Akt phos inh | N370S GC
CCOC(=O)c1ccc(NC(=O)c2oc3c(c2C)-c2nn(Cc4ccccc4Cl)cc2CC3)cc1 | 9.7% | -1.8% | / | 13.5% | / | /
CC(C)(C)C(=O)OCC(=O)C1CCC2C3CCC4=CC(=O)CCC4(C)C3CCC12C (stereo not given) | / | / | / | / | / | -3.8%
Nc1nc(Sc2ccc(C(F)(F)F)cc2[N+](=O)[O-])n[nH]1 | -14.5%[57.1 µM] | 2.0%[57.1 µM] | -0.1% | 3.6% | i | -0.7%
COCc1cc(S(=O)c2ccc(Cl)cc2)nc(C)n1 (stereo not given) | 14.1µM* | -0.4% | 2.3% | -0.8% | i | 10.9%
Cc1cc2c(s1)c1cnn(Cc3c(F)cccc3F)c(=O)c1n2C | / | / | / | 12.8% | / | /
O=C(Nc1ccc2ccccc2c1)c1nc(S(=O)(=O)Cc2ccccc2F)ncc1Cl | 10µM* | -5.1% | / | / | / | /
COc1ccc(CN2CCN(S(=O)(=O)c3ccc(NC(C)=O)cc3)CC2)cc1OC | 13.9% | 11.1%[57.1 µM] | 15.0% | -10.6% | i | -1.6%
CCc1nn2c(-c3ccccc3OC)ccnc2c1-c1ccccc1 | 17.4%[11.4 µM] | 4.5% | / | 4.4% | / | /
Cc1cc(N2CCOCC2)nc(-c2ccccc2O)n1 | 2.8% | -3.5% | 1.4% | 0.0% | i | 6.1%
O=C(Cn1cc(C(=O)c2ccco2)c2ccccc21)NCc1ccco1 | ? | -2.3%[57.1 µM] | 0.7% | -0.3% | -105.1%* | -2.0%
O=C(N/N=C/c1ccc([N+](=O)[O-])s1)c1ccccc1Br | 20µM* | -2.3% | 2.2% | 3.0% | i | -20.0%
COc1ccc(Cl)c2sc(N(CCN(C)C)C(=O)CCS(=O)(=O)c3ccc(C)cc3)nc12 | ? | 0.2%[57.1 µM] | 6.5% | 8.4% | i | ?
NC(=O)c1ccc(NC(=O)COC(=O)/C=C/c2ccc(Br)o2)cc1 | 44.7µM* | -5.1% | 2.6% | -5.0% | i | /
Cc1cc(C)cc(N(CCC#N)C(=O)CSc2nc3nc(C)cc(C)n3n2)c1 | 29.8% | 12.8% | 3.2% | 0.7% | i | -8.6%
COC(=O)N1C(=O)[C@@](Cc2ccccc2)(c2ccccc2)N1C(=O)OC | ? | 13.5%[57.1 µM] | ? | -6.9% | i | -8.0%
O=C(CC(=O)Nc1ccccc1F)Nc1ccccc1F | 89.1µM* | 1.8% | 9.1% | 4.7% | i | -6.1%
CC(=O)OCCCNc1cc(SCc2ccco2)c2nonc2c1[N+](=O)[O-] | 2.51µM* | -16.9% | 1.8% | / | i | 8.1%
Cc1nc2ccc3nc(NC(=O)c4ccc(S(=O)(=O)N5CCOCC5)cc4)sc3c2s1 | 24.3% | 46.2% | -8.6% | -2.3% | -100.3%* | 0.7%
COc1ccc(Cn2ncc3c4sc(C)cc4n(C)c3c2=O)cc1 | / | / | / | 14.5% | / | /
CC(C)N1CCc2c(sc(NC(=O)CCS(=O)(=O)c3ccccc3)c2C#N)C1 | 10µM* | -7.0% | 18.2% | 1.6% | i | -1.5%
Cc1cc(C)c2c(=O)cc(C(=O)Nc3ccc(S(=O)(=O)N(C)Cc4ccccc4)cc3)oc2c1 | 14.9% | 3.3% | / | 7.7% | / | /
CS(=O)(=O)N1CCn2c1nc1ccccc12 | 17.4%[57.1 µM] | -4.5%[57.1 µM] | -3.5%[11.5 µM] | 0.6% | i | 3.7%
CCCCc1nnc(NC(=O)Cc2ccc(OC)c(S(=O)(=O)N3CCOCC3)c2)s1 | -8.0% | -7.2% | 9.7% | -3.6% | i | -11.1%

Bioassay records as filed in PubChem BioAssay.
